Data published in PubChem BioAssay.
“And” between values parts separate entries of the source, which are not always exact repeats. Equal values may be shown once. The source made the active and inactive calls.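 Rule for the calls, unless noted: active = compounds whose cell count with miR-34 switched on is under 0.7 times the count with it off; inactive = the rest.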

Experiments:
[1] = sensitizers of A549 cells to miR-34 induction, primary screen, imaging, A549 dox-inducible miR-34, nuclei and caspase counts (AID 1347080); conditions: A549 miR-34 inducible, Hoechst nuclei count, 48 h
[2] = survival rescue of mitochondrial mutant cells in low glucose, primary screen, MELAS cybrids, Rieske KO mouse fibroblasts, CellTiter-Glo (AID 1508586;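 active = mean z-score across replicates of 1.96 or higher in either the MELAS or the Rieske mutant cell line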;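 note: z relative to plate mean and SD of compound and empty wells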)
[3] = biological target: NAD(+) hydrolase SARM1 (Homo sapiens) (UniProt Q6SZW1); assay: SARM1 TIR NADase inhibitors, cell lysate, NAD-Glo luminescence (AID 1508614;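 active = compound whose remaining NAD level is above about 45 nM, limit read from the data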;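 note: higher remaining NAD means stronger inhibition of SARM1 NADase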); conditions: SAM-TIR HEK293T lysate NADase, at 1 µM, stronger effect = higher value
NAD(+) hydrolase SARM1 (Homo sapiens), sequence (Q6SZW1 whole entry, looked up, the tested form may be a part): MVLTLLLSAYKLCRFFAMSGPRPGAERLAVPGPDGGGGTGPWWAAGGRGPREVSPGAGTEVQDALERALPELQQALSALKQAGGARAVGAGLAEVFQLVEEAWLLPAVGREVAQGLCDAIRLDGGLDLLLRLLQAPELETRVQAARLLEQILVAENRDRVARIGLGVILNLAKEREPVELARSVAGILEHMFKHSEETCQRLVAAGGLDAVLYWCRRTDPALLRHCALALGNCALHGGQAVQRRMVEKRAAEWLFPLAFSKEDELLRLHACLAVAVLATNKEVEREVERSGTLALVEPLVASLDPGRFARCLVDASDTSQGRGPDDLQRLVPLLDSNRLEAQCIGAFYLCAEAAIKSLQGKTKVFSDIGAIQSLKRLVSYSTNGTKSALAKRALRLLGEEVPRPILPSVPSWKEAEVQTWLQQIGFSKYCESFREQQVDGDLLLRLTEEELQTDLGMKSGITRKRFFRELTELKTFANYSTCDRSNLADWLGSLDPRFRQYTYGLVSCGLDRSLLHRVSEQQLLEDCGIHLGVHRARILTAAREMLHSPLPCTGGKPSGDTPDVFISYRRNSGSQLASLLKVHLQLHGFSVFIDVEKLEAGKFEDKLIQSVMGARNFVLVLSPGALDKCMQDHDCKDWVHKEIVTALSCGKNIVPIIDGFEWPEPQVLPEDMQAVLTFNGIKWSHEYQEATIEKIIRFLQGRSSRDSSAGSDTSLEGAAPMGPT

[4] = biological target: Mitogen-activated protein kinase 7 (Homo sapiens) (UniProt Q13164); assay: ERK5 transactivation activators in reporter cells, primary screen, cell-based, HTS (AID 1508626;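 active = luciferase signal above three times the same-plate solvent-only control wells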;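 note: luciferase driven by Gal4-ERK5 fusion binding five Gal4 sites before minimal TATA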); conditions: HeLa Gal4-ERK5 transactivation, 18 h, at 5 µM, stronger effect = higher value
Mitogen-activated protein kinase 7 (Homo sapiens), sequence (Q13164 whole entry, looked up, the tested form may be a part): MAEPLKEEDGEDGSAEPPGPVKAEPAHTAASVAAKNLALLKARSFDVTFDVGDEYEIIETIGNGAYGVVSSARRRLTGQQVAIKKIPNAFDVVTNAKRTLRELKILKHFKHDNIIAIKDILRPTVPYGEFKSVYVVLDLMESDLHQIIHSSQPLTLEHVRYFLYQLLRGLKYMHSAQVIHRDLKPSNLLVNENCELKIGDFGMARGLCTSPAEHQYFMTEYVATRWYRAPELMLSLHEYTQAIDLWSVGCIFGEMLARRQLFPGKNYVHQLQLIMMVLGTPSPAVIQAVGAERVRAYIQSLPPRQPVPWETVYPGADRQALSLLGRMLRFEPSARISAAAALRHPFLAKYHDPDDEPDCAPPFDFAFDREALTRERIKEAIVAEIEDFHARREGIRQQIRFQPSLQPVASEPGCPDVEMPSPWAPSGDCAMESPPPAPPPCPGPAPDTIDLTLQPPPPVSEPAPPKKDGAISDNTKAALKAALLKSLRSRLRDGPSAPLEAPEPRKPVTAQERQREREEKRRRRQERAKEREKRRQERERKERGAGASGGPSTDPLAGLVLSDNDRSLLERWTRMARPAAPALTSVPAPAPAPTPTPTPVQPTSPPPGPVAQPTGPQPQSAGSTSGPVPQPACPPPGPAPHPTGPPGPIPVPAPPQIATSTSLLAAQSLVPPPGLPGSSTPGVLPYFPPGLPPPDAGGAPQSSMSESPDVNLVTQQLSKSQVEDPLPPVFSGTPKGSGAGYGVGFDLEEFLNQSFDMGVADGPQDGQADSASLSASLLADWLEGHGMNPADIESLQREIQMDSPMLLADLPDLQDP

[5] = viability rescue of complex I mutant cybrids, primary screen, cell-based, galactose medium, ATP luminescence (AID 1645843;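 active = z-score of at least 1.8 in each of two replicates, scored against plate mean and spread of sample wells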;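 note: positive z means more ATP and so rescue of galactose-driven cybrid death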); conditions: complex I mutant cybrid cells, 72 h, stronger effect = higher value
[6] = stronger effect = lower value, cell number ratio, induced over uninduced
[7] = measured here: relative caspase fold change +Dox/-Dox
[8] = measured here: total cells with miR-34 induction, stronger effect = lower value
[9] = measured here: total cells without miR-34 induction
[10] = MELAS cybrid survival, CellTiter-Glo 48 h, stronger effect = higher value
[11] = Rieske KO mouse fibroblast survival, CellTiter-Glo 72 h

Question: For `NCCCC[C@H](N[C@@H](CCc1ccccc1)C(=O)O)C(=O)N1CCC[C@H]1C(=O)O`, which fold change [1, 6] is on record?
Answer: 0.921 (inactive) and 0.874 (inactive) and 0.913 (inactive)

Question: What about the fold change [1, 7] of the same compound?
Answer: 0.957 and 2.44 and 1.18

Question: What about the cell count [1, 8] of the same compound?
Answer: 8900 and 11300 and 9570

Question: And the cell count [1, 9]?
Answer: 9670 and 13000 and 10500

Question: What about the z-score [2, 10] of the same compound?
Answer: 0.256 (inactive) and -0.39 (inactive)

Question: What about the z-score [2, 11] of the same compound?
Answer: -0.142 and -0.658

Question: And the remaining NAD [3]?
Answer: 10 nM (inactive)

Question: What about the luciferase signal [4] of the same compound?
Answer: 92 AU (inactive)

Question: And the z-score [5]?
Answer: 0.245 (inactive)

Question: With `Cn1c(=O)c2c(ncn2CCO)n(C)c1=O` as the compound, how does the fold change [1, 6] read?
Answer: 0.968 (inactive)

Question: And the fold change [1, 7]?
Answer: 1.24

Question: And the cell count [1, 8]?
Answer: 8860

Question: And the cell count [1, 9]?
Answer: 9160

Question: What about the z-score [2, 10] of the same compound?
Answer: -0.0698 (inactive)

Question: And the z-score [2, 11]?
Answer: -0.0506

Question: What about the luciferase signal [4] of the same compound?
Answer: 196 AU (active)

Question: Which results are given for `COc1cc(C)nc(-n2nc(C)cc2OC)n1`?
Answer: fold change [1, 6]: 0.917 (inactive) and 1.02 (inactive); fold change [1, 7]: 1.25 and 2.09; cell count [1, 8]: 8860 and 9160; cell count [1, 9]: 9670 and 8950; z-score [2, 10]: 0.813 (inactive); z-score [2, 11]: 0.154; z-score [5]: 0.61 (inactive)

Question: With `CCN(CC)C(=O)N1CCN(C)CC1` as the compound, how does the fold change [1, 6] read?
Answer: 0.919 (inactive) and 0.923 (inactive) and 0.836 (inactive)

Question: And the fold change [1, 7]?
Answer: 1.19 and 0.187 and 0.88

Question: What about the cell count [1, 8] of the same compound?
Answer: 8740 and 9030 and 11300

Question: What about the cell count [1, 9] of the same compound?
Answer: 9520 and 9780 and 13500

Question: And the z-score [2, 10]?
Answer: 0.833 (inactive) and 0.0717 (inactive)

Question: What about the z-score [2, 11] of the same compound?
Answer: -0.23 and -0.00609

Question: And the remaining NAD [3]?
Answer: 10 nM (inactive)

Question: And the luciferase signal [4]?
Answer: 60 AU (inactive)

Question: And the z-score [5]?
Answer: 0.74 (inactive)

Question: Which results are given for `Cc1[nH]cnc1CN1CCc2c(c3ccccc3n2C)C1=O`?
Answer: fold change [1, 6]: 0.98 (inactive); fold change [1, 7]: 1.07; cell count [1, 8]: 9740; cell count [1, 9]: 9940; z-score [2, 10]: 0.685 (inactive); z-score [2, 11]: 0.531; z-score [5]: -0.045 (inactive)

Question: Which fold change [1, 6] does the source give for `CN(CCCN1c2ccccc2CCc2ccccc21)CC(=O)c1ccc(Cl)cc1` here?
Answer: 0.782 (inactive) and 0.894 (inactive)

Question: And the fold change [1, 7]?
Answer: 1.92 and 1.33

Question: What about the cell count [1, 8] of the same compound?
Answer: 5730 and 6590

Question: And the cell count [1, 9]?
Answer: 7330 and 7370

Question: And the z-score [2, 10]?
Answer: 0.202 (inactive)

Question: And the z-score [2, 11]?
Answer: 0.354

Question: And the z-score [5]?
Answer: -1.82 (inactive) and -0.185 (inactive)

Question: For `Oc1ccc(Cl)c2cccnc12`, which fold change [1, 6] is on record?
Answer: 0.902 (inactive)

Question: And the fold change [1, 7]?
Answer: 0.654

Question: And the cell count [1, 8]?
Answer: 10900

Question: What about the cell count [1, 9] of the same compound?
Answer: 12000

Question: And the remaining NAD [3]?
Answer: 10 nM (inactive)

Question: And the luciferase signal [4]?
Answer: 60 AU (inactive)

Question: For `O=C(OCc1ccccc1)c1ccccc1`, which fold change [1, 6] is on record?
Answer: 0.956 (inactive)

Question: What about the fold change [1, 7] of the same compound?
Answer: 3.44

Question: What about the cell count [1, 8] of the same compound?
Answer: 12000

Question: What about the cell count [1, 9] of the same compound?
Answer: 12500

Question: What about the remaining NAD [3] of the same compound?
Answer: 10 nM (inactive)

Question: And the luciferase signal [4]?
Answer: 88 AU (inactive)

Question: Which fold change [1, 6] does the source give for `Cc1cc(C)cc(OCC2CNC(=O)O2)c1` (centres undefined) here?
Answer: 0.878 (inactive)

Question: And the fold change [1, 7]?
Answer: 2.33

Question: What about the cell count [1, 8] of the same compound?
Answer: 10800

Question: What about the cell count [1, 9] of the same compound?
Answer: 12400

Question: What about the remaining NAD [3] of the same compound?
Answer: 10 nM (inactive)

Question: What about the luciferase signal [4] of the same compound?
Answer: 72 AU (inactive)
